This is a sample that favours compounds with a hit; in the whole collection about 4.2% have one here.
NLRP3 yeast inh: NALP3 inflammasome inhibitors in reconstituted yeast, primary screen, luminescence, uHTS; Yeast reconstituted NLRP3/ASC/caspase-1, beta-gal luminescence, 24 h; inhibition, % at 10 µM; actives 0.39% (n = 330,000);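 active = inhibition of 50% or more; inactive = inhibition below 50%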
NALP1 yeast inh: NALP1 inflammasome inhibitors in reconstituted yeast, colorimetric, S. cerevisiae, triplicate retest; inhibition, % at 10 µM; S. cerevisiae NALP1/ASC/caspase-1 growth, X-gal OD620, 72 h; actives 0.61% (n = 280,000); AID 2071, 2009; in the data active = inhibition mostly above about 24%, no sharp cut-off; inactive = mostly below about 32%
tim10-1 inh: growth inhibitors of tim10-1 mutant yeast, primary screen, luminescence, uHTS; S. cerevisiae tim10-1 ts strain growth, BacTiter-Glo, 24 h; inhibition, % at 20 µM; actives 2.2% (n = 330,000);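 active = inhibition of at least 40%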;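 also: mutant grown at 25 °C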
TIM10 inh: growth inhibitors of isogenic TIM10 control yeast, primary screen, counter-screen for tim10-1 yeast inhibitor project, luminescence, uHTS; S. cerevisiae TIM10 strain growth, BacTiter-Glo luminescence, 24 h; inhibition, % at 10 µM; actives 1.4% (n = 330,000);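 active = inhibition of 40% or more at the single tested concentration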;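 also: wild-type TIM10 isogenic control strain grown at permissive 25 °C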
V-ATPase pH: regulators of yeast V-ATPase proton pumping, primary screen, pHLuorin cytosolic pH fluorescence; actives 0.37% (n = 350,000); S. cerevisiae; response, % at 10 µM; AID 504577, 2011; in the data active = response mostly above about 7.3%, no sharp cut-off; inactive = mostly below about 5.4%; also: actives read high
tim23-1 inh: growth inhibitors of tim23-1 mutant yeast, primary screen, luminescence, uHTS; S. cerevisiae tim23-1 growth, BacTiter-Glo luminescence, 24 h; inhibition, % at 20 µM; actives 1.3% (n = 330,000); AID 463212, 2010;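 active = growth inhibition of the mutant yeast at or above 50%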;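 also: temperature-sensitive mutant grown at 25 °C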
tim10-1 conf: growth inhibitors of tim10-1 mutant yeast, confirmation, single concentration, luminescence, S. cerevisiae; shares compounds with tim10-1 inh; S. cerevisiae tim10-1 ts strain growth, BacTiter-Glo, 24 h; inhibition, % at 20 µM; actives 56% (n = 7,400); AID 463213, 2010;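 active = inhibition of yeast growth at or above a set limit in either of two repeat tests at 20 µM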;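 also: tim10-1 mutant grown at permissive 25 °C to find synthetic lethal compounds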
Numbers stand for hits; 0 = inactive; - = no result shown.

SMILES	NLRP3 yeast inh	NALP1 yeast inh	tim10-1 inh	TIM10 inh	V-ATPase pH	tim23-1 inh	tim10-1 conf
CCOc1c(Cl)cc(CNCC(C)C)cc1OC	0	0	0	0	0	0	-
Cc1c2c(nc3ccccc13)CCC(C(C)(C)C)C2 (configuration not stated)	0	0	42	0	0	0	0
N/C(Cc1ccc([N+](=O)[O-])cc1)=N\OC(=O)Cc1ccccc1	0	0	50.5	0	0	0	41.0
COC(=O)CC1C(=O)NCCN1C(=O)CSc1nc2ccccc2o1 (configuration not stated)	0	0	0	0	0	0	-
Cc1ccc(Nc2nc(-c3c(C)nc4ncccn34)cs2)cc1	0	0	0	0	0	0	-
CCc1cc(C(=O)N(CCCOC)c2c(N)n(Cc3ccccc3)c(=O)[nH]c2=O)sc1C	0	-	0	0	0	0	-
COc1cccc(-c2nn3c(-c4ccccn4)nnc3s2)c1	0	0	58	0	0	0	54
O=c1c2c3c(sc2nc(N2CCNCC2)n1CCc1ccccc1)CCCCC3	0	-	0	0	0	0	-
CCOc1ccc2nc(SC3CC(=O)N(c4cccc(OC)c4)C3=O)sc2c1 (configuration not stated)	0	0	42	0	0	0	37
Cc1ccc2c(c1)S(=O)(=O)N(C)C(c1ccccc1)=C2	-	-	-	-	0	-	-
O=C(CCCN1C(=O)/C(=C/c2ccccc2Cl)SC1=S)Nc1ccccn1	0	0	0	0	0	0	-
COc1ccccc1NC(=S)NCCc1ccc(F)cc1	0	0	48.1	0	0	0	0
CC(C)(C)C(=O)Nc1cccc(-c2nc3ccccc3c(=O)o2)c1	0	0	40	0	0	0	48
Nc1nn2c(-c3ccccc3)cc(=O)[nH]c2c1N=Nc1ccc(O)cc1	0	0	40.7	0	0	0	0
Fc1ccc(-c2nc3nc4ccccc4nc3n2Cc2ccco2)cc1	0	0	43	0	0	0	33
CN(N=Nc1nc[nH]c1C(=O)NN)C1CCCCC1	-	-	-	-	0	-	-
COc1ccccc1N1CCN(C(=O)c2ccc3c(c2)NC(=O)C(CSCc2ccccc2C)N3)CC1 (configuration not stated)	0	0	0	0	-	0	-
O=C(O)c1cc(/C=C/c2ccc(N3CCOCC3)c([N+](=O)[O-])c2)nc2ccccc12	0	-	0	0	0	0	-
COc1ccc2nc3cc(Cl)ccc3c(Nc3cc(C(C)C)c(O)cc3C)c2c1	0	0	47	0	0	0	37
CCOC(=O)c1cnc2c(OC)cccc2c1Nc1ccc2c(c1)OCCO2	0	0	44	0	0	0	32
COC(=O)C1=C(C)OC(N)=C(C#N)C1c1c(C)nn(-c2ccccc2)c1Cl (configuration not stated)	0	0	40.2	0	0	0	33.2
COc1ccc(C)cc1NC(=O)N1CCCc2ccccc21	0	0	47	0	0	0	0
Cc1[nH]c(-c2ccc(F)cc2)cc1C(=O)N1CCN(c2ccccc2F)CC1	0	0	47	0	0	0	40
Cc1ccc(NC(=S)Nc2ccc(Cl)c(Cl)c2)c(OC(F)F)c1	0	0	61	0	0	0	38
COc1ccc(-c2nnc3sc(-c4ccccn4)nn23)cc1	0	0	44	0	-	0	0
SMILES	NLRP3 yeast inh	NALP1 yeast inh	tim10-1 inh	TIM10 inh	V-ATPase pH	tim23-1 inh	tim10-1 conf
O=C(/C=C/c1ccccc1)N(c1ccccn1)C1CCCCC1	0	0	43	0	0	0	0
O=C(c1ccc2ncsc2c1)N1CCN(c2ccccc2Cl)CC1	0	0	49	0	0	0	38
O=C(Nc1nnc(C2=COCCO2)o1)c1ccc([N+](=O)[O-])cc1	0	0	46	0	0	0	35
Brc1c(-c2ccccc2)nc2n1Cc1ccccc1-2	0	0	0	0	0	0	-
O=C(CSc1n[nH]c(-c2ccco2)n1)N1c2ccccc2Sc2ccccc21	0	0	46	0	0	0	0
CO/N=C(\Cn1ncc(NC2CCCCC2)c(Br)c1=O)c1ccc(Cl)cc1	0	0	0	0	0	0	-
CCN(CC(=O)NCc1ccc(Cl)cc1)C(=O)c1cc2ccccc2o1	0	0	0	0	0	0	-
CC1CCC2(CC1)C(Nc1cccc(Cl)c1)=NC(=S)N2CC#N (configuration not stated)	0	0	43	0	0	0	39
COc1ccc(OC)c(CNC(=O)CCC(=O)N2Cc3cccc(OC)c3Oc3ncccc32)c1	0	0	0	0	0	0	-
CC(C)[C@H](NS(=O)(=O)c1ccccc1)C(=O)OCC(=O)N1N=C(c2ccc(Cl)cc2)CC1c1ccco1 (some centres not stated)	0	0	41	0	0	0	0
CCOC(=O)c1cnc2ccccc2c1NCCO	0	0	0	0	0	0	-
CCCN1C(=O)c2ccc(C(=O)Nc3cc(C)ccc3O)cc2C1=O	0	0	43.9	0	0	0	0
O=C(NCCc1ccc(Cl)cc1)C1CCN(S(=O)(=O)c2cccs2)CC1	0	0	49.7	0	0	0	39.8
C=CCc1c(C)nc(-c2ccccc2)nc1N/N=C(\C)c1ccc(N)cc1	0	0	0	0	0	0	-
COc1ccc(-c2cc(C(=O)N3CCCCCC3)c3ccccc3n2)cc1	0	-	52	0	0	0	0
CC(NC(=O)C12CC3CC(CC(C3)C1)C2)c1ccc2c(c1)OCCO2 (configuration not stated)	0	0	45.1	0	0	0	0
Cc1ccc(S(=O)(=O)N[C@@H](Cc2ccccc2)C(=O)N2CCC(C(=O)N[C@@H](CC(C)C)C(=O)O)CC2)cc1	0	0	0	0	0	0	-
CC(NC(=O)CN1C(=O)NC2(CCCCC2)C1=O)c1ccc(S(N)(=O)=O)cc1 (configuration not stated)	-	-	-	-	0	-	-
COCCn1c(-c2ccc(OC)cc2)cnc1SCC(=O)Nc1cccc2ccccc12	0	0	45	0	0	0	0
CCn1nccc1C(=O)Nc1cc(Cl)cc(Cl)c1	0	0	40.7	0	0	0	0
CCC1CCCCN1S(=O)(=O)c1ccc(NC(=O)c2snnc2C)cc1 (configuration not stated)	0	0	0	0	0	0	-
Cc1cc(C)c2cc(C#N)c(SCC(=O)NCc3ccco3)nc2c1	0	0	0	0	0	0	-
Cc1ccc(NCc2nnc(SCC(=O)c3ccccc3)o2)c(C)c1	0	0	42	0	0	0	0
COc1ccc(-c2cnc(SCC(=O)Nc3cc(C)on3)n2Cc2ccco2)cc1	0	0	44	0	0	0	0
COc1ccc(CN2C(=O)C(CC(C)C)Nc3ncnc(N4CCN(c5ccccc5)CC4)c32)cc1 (configuration not stated)	0	-	43	0	0	0	0

From PubChem
